We go through 23 compounds from the supplement of paper PMC7393113.

Structures can show the parent of a compound that is named as a salt. ± gives the standard deviation of the averaged measurements.

This test concerns iBMDM (immortalised mouse bone-marrow-derived macrophages), LPS-stimulated. Put plainly: mitochondrial superoxide (MitoSOX fluorescence) fold increase over unstimulated control; higher = more LPS-induced mitochondrial ROS (less inhibition). Conditions: inhibitor concentration: 500 nM, LPS: 100 ng/ml. In a few lines: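 Immortalised mouse bone-marrow-derived macrophages were seeded in triplicate in black 96-well plates and moved to phenol-red-free 1% FCS/DMEM for 20 h. They were pretreated 30 min with kinase inhibitors (500 nM), loaded with 1 μM MitoSox for 10 min, then given LPS (100 ng/ml). Fluorescence (excitation/emission 510/580 nm, ClarioStar plate reader) was read every 60 min for 4 h. Mitochondrial superoxide is fold induction over untreated control macrophages, averaged over three replicates.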

For the compound `C[C@H](Nc1ncnc2nc[nH]c12)c1cc2cccc(Cl)c2c(=O)n1-c1ccccc1`, the mitochondrial superoxide was determined as 1.09 ± 0.045 (time after LPS: 1 h), 1.2 ± 0.032 (time after LPS: 2 h) and 1.31 ± 0.023 (time after LPS: 4 h).

As for `S=C(NCc1ccc2c(c1)OCO2)N1CCN(c2ncnc3c2oc2ccccc23)CC1` [Amuvatinib (MP-470)], the mitochondrial superoxide runs as follows: (time after LPS: 1 h) 1.18 ± 0.12; (time after LPS: 2 h) 1.21 ± 0.076; (time after LPS: 4 h) 1.15 ± 0.063.

As for `Cc1ccc(NC(=O)c2ccc(CN3CCN(C)CC3)cc2)cc1Nc1nc(-c2cccnc2)cs1` [Masitinib (AB1010)], the mitochondrial superoxide (time after LPS: 1 h) worked out at 1.44 ± 0.013, the mitochondrial superoxide (time after LPS: 2 h) came out at 1.52 ± 0.067 and the mitochondrial superoxide (time after LPS: 4 h) was determined as 1.72 ± 0.12.

`Nc1nc(N)c2nc(-c3cccc(O)c3)cnc2n1`: the mitochondrial superoxide runs as follows: (time after LPS: 1 h) 1.03 ± 0.016; (time after LPS: 2 h) 1.04 ± 0.043; (time after LPS: 4 h) 1.09 ± 0.046.

For the compound `C=CC(=O)Nc1cccc(Sc2nc(Nc3ccc(N4CCN(C)CC4)cc3)ncc2Cl)c1`, the mitochondrial superoxide by setting is: (time after LPS: 1 h) 1.24 ± 0.09; (time after LPS: 2 h) 1.26 ± 0.035; (time after LPS: 4 h) 1.26 ± 0.032.

With `Cn1cc(-c2ccc3nnc(C(F)(F)c4ccc5ncccc5c4)n3n2)cn1`, the mitochondrial superoxide reads like this: (time after LPS: 1 h) 1.4 ± 0.062; (time after LPS: 2 h) 1.44 ± 0.015; (time after LPS: 4 h) 1.5 ± 0.019.

`Oc1cc(O)cc(/C=C/c2ccc(O)c(O)c2)c1` [Piceatannol]: the mitochondrial superoxide reads like this: (time after LPS: 1 h) 1.13 ± 0.0055; (time after LPS: 2 h) 1.15 ± 0.013; (time after LPS: 4 h) 1.23 ± 0.041.

On to `NC1(Cc2ccc(Cl)cc2)CCN(c2ncnc3[nH]ccc23)CC1`, for which the mitochondrial superoxide by setting is: (time after LPS: 1 h) 1.31 ± 0.037; (time after LPS: 2 h) 1.43 ± 0.058; (time after LPS: 4 h) 1.68 ± 0.021.

As for `C#Cc1cccc(Nc2ncnc3cc(OCCOC)c(OCCO)cc23)c1`, the mitochondrial superoxide runs as follows: (time after LPS: 1 h) 1.16 ± 0.089; (time after LPS: 2 h) 1.2 ± 0.038; (time after LPS: 4 h) 1.3 ± 0.14.

`Cc1cc(Nc2nc(N[C@@H](C)c3ccc(F)cc3)c(C#N)cc2F)n[nH]1`: the mitochondrial superoxide runs as follows: (time after LPS: 1 h) 1.09 ± 0.054; (time after LPS: 2 h) 1.18 ± 0.028; (time after LPS: 4 h) 1.31 ± 0.085.

In the case of `O=c1c(O)c(-c2ccc(O)c(O)c2)oc2cc(O)cc(O)c12` [Quercetin], the mitochondrial superoxide (time after LPS: 1 h) came to 1.31 ± 0.046, the mitochondrial superoxide (time after LPS: 2 h) was 1.35 ± 0.071 and the mitochondrial superoxide (time after LPS: 4 h) was 1.43 ± 0.063.

`COc1cc2c(N3CCN(C(=O)Nc4ccc(OC(C)C)cc4)CC3)ncnc2cc1OCCCN1CCCCC1` [Tandutinib (MLN518)]: the mitochondrial superoxide is 1.61 ± 0.038 (time after LPS: 1 h), 1.77 ± 0.029 (time after LPS: 2 h) and 1.72 ± 0.062 (time after LPS: 4 h).

In the case of `Cc1cc(Nc2cc(N3CCN(C)CC3)nc(Sc3ccc(NC(=O)C4CC4)cc3)n2)n[nH]1` [VX-680 (Tozasertib, MK-0457)], the mitochondrial superoxide was 1.55 ± 0.069 (time after LPS: 1 h), 1.64 ± 0.051 (time after LPS: 2 h) and 1.73 ± 0.033 (time after LPS: 4 h).

The compound `Cc1ccc(-c2nn(C(C)(C)C)c3ncnc(N)c23)cc1` gave a mitochondrial superoxide (time after LPS: 1 h) of 1.18 ± 0.043, a mitochondrial superoxide (time after LPS: 2 h) of 1.22 ± 0.055 and a mitochondrial superoxide (time after LPS: 4 h) of 1.34 ± 0.046.

Turning to `Cc1ccccc1-n1c(Cn2nc(-c3cccc(O)c3)c3c(N)ncnc32)nc2cccc(C)c2c1=O`, the mitochondrial superoxide runs as follows: (time after LPS: 1 h) 1.28 ± 0.017; (time after LPS: 2 h) 1.34 ± 0.033; (time after LPS: 4 h) 1.42 ± 0.034.

Turning to `CCn1c2ccccc2c2cc(Nc3ccnc(NCCCN4CCOCC4)n3)ccc21`, the mitochondrial superoxide amounted to 1.41 ± 0.063 (time after LPS: 1 h), 1.54 ± 0.086 (time after LPS: 2 h) and 1.67 ± 0.096 (time after LPS: 4 h).

Consider `CNC(=O)c1ccccc1Sc1ccc2c(/C=C/c3ccccn3)n[nH]c2c1` [Axitinib], for which the mitochondrial superoxide was 1.77 ± 0.17 (time after LPS: 1 h), 1.78 ± 0.17 (time after LPS: 2 h) and 1.8 ± 0.058 (time after LPS: 4 h).

In the case of `COC(=O)c1ccc2c(C(=Nc3ccc(N(C)C(=O)CN4CCN(C)CC4)cc3)c3ccccc3)c(O)[nH]c2c1` [Nintedanib (BIBF 1120)], the mitochondrial superoxide worked out at 1.43 ± 0.015 (time after LPS: 1 h), 1.5 ± 0.056 (time after LPS: 2 h) and 1.72 ± 0.037 (time after LPS: 4 h).

As for `COc1cc2c(Oc3ccc(NC(=O)C4(C(=O)Nc5ccc(F)cc5)CC4)cc3F)ccnc2cc1OCCCN1CCOCC1`, the mitochondrial superoxide by setting is: (time after LPS: 1 h) 1.25 ± 0.022; (time after LPS: 2 h) 1.35 ± 0.034; (time after LPS: 4 h) 1.48 ± 0.03.

With `O=C1NC(=O)/C(=C/c2cccc(C(F)(F)F)c2)S1`, the mitochondrial superoxide reads like this: (time after LPS: 1 h) 1.27 ± 0.052; (time after LPS: 2 h) 1.35 ± 0.074; (time after LPS: 4 h) 1.53 ± 0.05.

Turning to `CCN1CCN(Cc2ccc(-c3cc4c(N[C@H](C)c5ccccc5)ncnc4[nH]3)cc2)CC1`, the mitochondrial superoxide came to 1.08 ± 0.019 (time after LPS: 1 h), 1.11 ± 0.04 (time after LPS: 2 h) and 1.25 ± 0.081 (time after LPS: 4 h).

For `COc1ccc(-c2ccc3c(N4CCOCC4)nc(N4C[C@@H](C)O[C@@H](C)C4)nc3n2)cc1CO`, the mitochondrial superoxide (time after LPS: 1 h) came out at 1.29 ± 0.041, the mitochondrial superoxide (time after LPS: 2 h) stood at 1.24 ± 0.037 and the mitochondrial superoxide (time after LPS: 4 h) stood at 1.32 ± 0.068.

Consider `Cn1cc(C2=C(c3cn(CCCSC(=N)N)c4ccccc34)C(=O)NC2=O)c2ccccc21` [Ro 31-8220 Mesylate], for which the mitochondrial superoxide (time after LPS: 1 h) turned out to be 1.57 ± 0.051, the mitochondrial superoxide (time after LPS: 2 h) was 1.6 ± 0.0078 and the mitochondrial superoxide (time after LPS: 4 h) was determined as 1.79 ± 0.12.
